The source of these data is PubChem BioAssay (NCI).

The structures appear in SMILES notation. About 83,000 compounds went through this panel and 20% of them were active in at least one assay; those are over-represented in the sample as a whole.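 Cell lines were cultured in 96-well plates, exposed to a single compound concentration, and assessed for percent growth 48 hours later.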 The source made the active and inactive calls. How the source made its calls: active means growth percent below 10; inactive means the rest.

The first assay has as its system UO-31 renal. The assay is described as follows: NCI-60 one-dose screen, 48 h (100 = growth as untreated, 0 = no growth, -100 = all killed). The settings on record: 10 µM unless noted.
`O=S(=O)(Nc1cc(Cl)cc(Cl)c1)c1ccc(-c2cnc(C3CC3)o2)cc1`: the growth was 53% (inactive).
Turning to `CC(=O)Nc1ccc(NC(=O)Nc2cccc(-c3nc(-c4ccc(NC(=O)c5cccnc5)cc4Cl)no3)c2)cc1C(F)(F)F`, the growth is 52.9% (inactive).
On the same count and under the same terms, the same measure for `O=C(Nc1cccc(-c2nc(-c3ccc(NC(=O)c4cccs4)cc3Cl)no2)c1)Nc1ccc(NC(=O)C2CC2)c(C(F)(F)F)c1`: -23.6% (active); for `CN1C(=O)N(C)C2Nn3c(s/c(=C\c4ccccn4)c3=O)=NC21` (stereo not drawn): 88.1% (inactive).

The subject of a further assay is TK-10 renal. The description is as above. The settings on record: 10 µM unless noted.
Regarding `CCC(=O)Nc1ccc(-c2nc(-c3cccc(O)c3)c(-c3ccnc(Br)c3)[nH]2)cc1`, the growth was 87.6% (inactive).
Still for that read-out and setting: in the case of `NC(=O)c1c(NC(=O)c2cccc(OC(F)(F)F)c2)sc2c1CCC(=O)C2` it was 73.3% (inactive).
On the same count and under the same terms, in the case of `COc1cc(C2=NN(C(C)=O)C(c3ccc(N4CCOCC4)cc3)C2)cc(OC)c1OC` (stereo not drawn) it was 108% (inactive); in that of `CCC(=O)Nc1cc(Nc2cc(NC3CC3)n3ncc(C#N)c3n2)ccc1C`, 15.5% (inactive); in that of `O=C(CSc1ccc(-c2nc3ccccc3[nH]2)cn1)N1CCN(c2ccccc2F)CC1`, 86.5% (inactive).
`NCCN1CCN(c2nc(-c3ccccc3)nc3nc(-c4ccccc4)oc23)CC1`: the growth is -28.7% (active).
As for `CCN(CC)Cc1c(-c2cccc(OC(F)(F)F)c2)[nH]c2ccc(N3CCCC3)cc2c1=O`, the growth was 124% (inactive).
Regarding `C#C[C@]1(O)CC[C@H]2[C@@H]3CC=C4c5sc(-c6ccc(OC)cc6)nc5CC[C@]4(C)[C@H]3CC[C@@]21C`, the growth was 78% (inactive).
Turning to `C#C[C@]1(O)CC[C@H]2[C@@H]3CC=C4c5sc(Nc6cc(OC)ccc6OC)nc5CC[C@]4(C)[C@H]3CC[C@@]21C`, the growth is 84.7% (inactive).
